Reference: PubChem BioAssay AID504834 (National Center for Advancing Translational Sciences (NCATS), 2011)
In all, about 320,000 compounds went through this assay and about 22,000 (6.9%) were called active. Roughly 27% stayed inconclusive and do not appear here. The entries come from a sample that favours actives as a whole. A number with no mark means an inactive call. Calls follow the shape of the dose curve; as a rule, active = well fitted inhibition curve with a large enough effect; inconclusive = small, poorly fitted or top-dose-only effect, or another doubt; inactive = no such curve, though single readings can be large or run the other way.

Test: Primary qHTS for delayed death inhibitors of the malarial parasite plastid, 96 hour incubation
Conditions: P. falciparum luciferase reporter growth; series mostly up to 28.7 µM; activity change, negative = inhibition: at the top concentration
Outline: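 Plates of compound plus infected erythrocytes (2% hematocrit, 0.05% parasitemia final) incubate 96 hours, 37 C, 5% CO2. Detection reagent added; reduced luminescence from the parasites' luciferase reporter flags inhibition.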
% is scaled to controls: 0 for no effect and ±100 for the full control effect; potency is read from the fitted curve at half-maximal effect.

SMILES	activity change, negative = inhibition	Potency
CCOc1ccc(S(=O)(=O)N2CCC(C(=O)NCc3ccccn3)CC2)cc1Cl	-3.21%	
Cc1cccc2cc3c(N)c(C(=O)N4CCCc5ccccc54)sc3nc12		11.7 µM (active)
C/C(=N\NC(=O)Cc1ccc(Br)cc1)c1cccnc1	-24.8%	
Nc1nc(SCC(=O)Nc2cc(C(F)(F)F)ccc2Cl)[nH]c(=O)c1NC(=O)c1ccco1	48.7%	
CN(C(=O)CC1C(=O)NCCN1Cc1ccc(F)cc1Cl)C1CCCCC1 (stereo not drawn)	18%	
Cc1ccccc1CC1(CO)CCCN(Cc2ccc3c(c2)OCCO3)C1 (stereo not drawn)		14.7 µM (active)
COc1ccc(C(=O)OC(C)C(=O)NC2CCCC2)cc1S(=O)(=O)N1CCOCC1 (stereo not drawn)	-6.55%	
Cc1cc(N/N=C/c2ccccc2F)c2ccccc2n1	2.63%	
O=C(CCNC(=O)c1ccccc1Cl)NCc1ccco1	-28.5%	
COCCN(C(=O)CCC(=O)Nc1ccccn1)C(C(=O)NCCC(C)C)c1ccc(OC)cc1 (stereo not drawn)		0.522 µM (active)
CCCCOC(=O)CCCc1ccc([N+](=O)[O-])cc1[N+](=O)[O-]	6.22%	
CC(C)NC(=O)C(c1ccc(F)cc1)N(C(=O)CCC(=O)Nc1ccccn1)c1ccccc1F (stereo not drawn)	0.184%	
O=C(CCNC(=O)c1ccccc1)Nc1nc2ccccc2s1	80.1%	
O=C(NN1C(=O)C2C3C=CC(O3)C2C1=O)c1ccccc1 (stereo not drawn)		11.7 µM (active)
COc1ccc(Nc2nc(Cl)nc(NCc3ccco3)n2)cc1	48.6%	
COC(=O)c1cccc(NC(=O)c2cccc(N3C(=O)CCC3=O)c2)c1	32.1%	
COCCCNc1nc2c(-c3cccc(C)c3)nnn2c2ccc(Cl)cc12	2.68%	
O=C(CN(C(=O)CNC(=O)c1cccs1)c1cccc(F)c1)NC1CCCCC1	8.81%	
Cc1ccc(C(=O)Nc2ccn(C)n2)cc1	33.8%	
COc1ccc(Cn2c(-c3ccc(Cl)cc3)c[n+]3ccccc23)cc1		0.117 µM (active)
O=C(NC1CCN(C(=S)NCc2ccco2)CC1)c1ccc(F)cc1		2.94 µM (active)
CCCCCCCN=C(C)c1ccccc1O	22.3%	
Cc1nn(Cc2ccccc2)c(C)c1NS(=O)(=O)c1ccccc1		10.4 µM (active)
COc1ccc(CCNC(=O)CCC(=O)NC2CCCCC2)cc1OC	-3.75%	
CCc1nc(NCCO)c(C#N)c2c1CCCC2	8.09%	
CCn1c(CC(=O)Nc2ccccc2C)nnc1SCC(=O)NC1=NCCS1	12.2%	
Nc1nc(-c2ccccc2)cc(-c2ccccc2)n1	6%	

SMILES	activity change, negative = inhibition	Potency
CCn1cc(C(=O)NCC(=O)NC(C)(C)CO)c(=O)c2cc3c(cc21)OCO3	33.4%	
S=C(NCc1ccc(Cl)cc1)NC12CC3CC(CC(C3)C1)C2		11.7 µM (active)
Cc1ccc(OCCCC(=O)Nc2ccc(S(=O)(=O)Nc3cc(C)nc(C)n3)cc2)cc1	2.09%	
C#CCOCCOCCOCCNc1nc(N2CCN(C(=O)Cn3cc(CCCCN)nn3)CC2)nc(N2CCN(C(=O)[C@H](CCCCN)n3cc(CCC(=O)O)nn3)CC2)n1	-25.7%	
Nc1ccccc1Sc1ccc(C(F)(F)F)cc1[N+](=O)[O-]	3.57%	
CCn1ccnc1CNC(=O)CC1C(=O)NCCN1Cc1ccc(F)cc1Cl (stereo not drawn)	-5.79%	
O=C(Nc1ccccc1N1CCN(C(=O)c2ccccc2)CC1)c1ccco1	-8.23%	
CC(=O)Nc1ccc(S(=O)(=O)Nc2ccc(N3CCOCC3)c(F)c2)cc1	-18.2%	
CCn1nc(C)cc1C(=O)N1CCCC(C(=O)c2cccc(OC)c2)C1 (stereo not drawn)	20.3%	
Cc1cccc(OCC(=O)NCCCNC(=O)c2ccccn2)c1	30.2%	
CC(=O)O[C@H]1c2ccccc2-c2ccccc2[C@@H]1OC(C)=O	-23.2%	
Cc1ncoc1C(=O)NCCC(c1ccccc1)c1ccccc1	12.9%	
O=C(COC(=O)/C=C/c1ccc(OC(F)F)cc1)NC1CCCCC1	7.46%	
Cc1cc(C)c(C#N)c(SCC(=O)N(CC(C)C)C2CCS(=O)(=O)C2)n1 (stereo not drawn)	-12.5%	
Cc1ccc(Nc2nnc(SC(C)C(=O)NC3CC3)s2)cc1 (stereo not drawn)		14.7 µM (active)
Cc1cc(=O)n2nc(N3CCCC(C(=O)N4CCN(C)CC4)C3)sc2n1 (stereo not drawn)	42.1%	
CCOc1ccc(OCc2ccc(C(=O)N(C)c3ccccc3)o2)cc1	-9.61%	
Cc1ccc(-c2nnc(C)c(N3CC(C)OC(C)C3)n2)cc1 (stereo not drawn)	-3.59%	
O=C(COC(=O)CCOc1ccccc1)Nc1cc(S(=O)(=O)N2CCCCC2)ccc1Cl	12.7%	
O=C(NCCCN1CCCC1=O)c1cccc(S(=O)(=O)NCc2ccccc2)c1	0.384%	
CCn1cc(CN2CCC(C(=O)Nc3cccc(-c4cccc(Cl)c4)c3)CC2)cn1	26.2%	
CC(=O)Nc1ccc(S(=O)(=O)N2CCC(C(=O)N[C@@H](Cc3ccccc3)C(=O)O)CC2)cc1	16.2%	
Cn1c(Nc2cccc(Cl)c2)nc2ccccc21	3.82%	
O=C(NCCc1ccccc1)C1CCC(Cn2c(=O)c3ccccc3n(Cc3cccnc3)c2=O)CC1 (stereo not drawn)		6.57 µM (active)
Cc1c(Cl)c([N+](=O)[O-])nn1CCCC(=O)Nc1cc(Cl)ccc1Cl	-31.1%	
CC(CCN1CCN=C1N(C)C)c1ccccc1 (stereo not drawn)	0%	
